# Experimental data published in ChEMBL document CHEMBL3988442, “University of Dundee, Small-Polar-MMV Screening Library” (2021).
# The campaign covered roughly 48,000 compounds. About 13,000 (27%) showed an effect of 50% or more. The list shows a part of the results.
# Test system: Wolbachia pipientis
# Experiment: Anti-Wolbachia Cell-Based Screen
# Type: functional
# Set-up: scale not given: in the data most compounds retested in dose-response had high values
# Details: 5 µM
row,Compound,Percent Effect
1,CNS(=O)(=O)CC(=O)N1CC2(CCCC2)c2c(F)cccc21,-10.56%
2,C[C@H]1CN(C)C[C@@]12COCCN(C(=O)Cc1ccccc1)C2.O=C(O)C(F)(F)F,7.732%
3,O=C(NC1CCCc2nc(N3CCOCC3)ncc21)C1CCCCC1 (stereo not given),91.3%
4,Cc1noc(C)c1CCC(=O)NC(C)c1nnc2n1CCC2 (stereo not given),-11.45%
5,Cc1cc(C2CCCCN2C(=O)CN2CC3(CCNCC3)OC2=O)no1 (stereo not given),-1.974%
6,CC(C)N1CCCC(C(=O)N2CCN(c3cccc(C(=O)O)c3)CC2)C1 (stereo not given),107.1%
7,Cc1ccc(N2CCCC3(CCN(C(=O)CC(F)(F)F)C3)C2)nn1 (stereo not given),-9.607%
8,CC1CN(Cc2ccccc2)CCCN1CCNS(C)(=O)=O (stereo not given),2.156%
9,Cc1c[nH]c(CN2CCN(C)C3(CCC(=O)N(CC4CC4)CC3)C2)n1 (stereo not given),-1.954%
10,O=C(c1cccc(-n2cccn2)c1)N1CCCOC(Cn2cccn2)C1 (stereo not given),8.514%
11,Cl.O=C(NC1CCCC1)C1(Cc2cc(C3CCOC3)no2)CCNCC1 (stereo not given),131.3%
12,COCCN(C(=O)c1cnccn1)c1nc2c(s1)CCc1c-2cnn1C,99.99%
13,O=C(Nc1ccccc1)N1CCn2c(nnc2C2CCCN2)C1 (stereo not given),106.2%
14,CCOc1cccc(NC(=O)c2cc(C)on2)n1,91.67%
15,CC(C)N(C)CC(=O)Nc1ccc(-n2ccc(C(N)=O)n2)cc1,-7.566%
16,Cc1nc2cc(C(=O)N3CCCC(n4cncn4)C3)ccc2n1C (stereo not given),-4.268%
17,CN(Cc1ccc(Cl)s1)C(=O)c1cccc(OCC(N)=O)c1,-4.963%
18,Cl.Cl.Cl.OC(CN1CCN(Cc2cccnc2)CC1)c1cccs1 (stereo not given),-1.04%
19,Cn1cnnc1C1CCCN(C(=O)c2ccccn2)C1 (stereo not given),140.5%
20,CCc1ncncc1C(=O)N1CCN(Cc2c(C)noc2C)CC1,-0.7919%
21,Cc1ccc(-n2nc3n(c2=O)CCN(C(=O)c2ccc(Cl)cc2)C3)cc1,122%
22,Cc1ccccc1CSc1nc(N)cc(N2CCOC(C(N)=O)C2)n1 (stereo not given),17.62%

row,Compound,Percent Effect
1,Cc1cc(C(=O)N2CCCCC2C)ccc1NCCCO (stereo not given),3.863%
2,Cn1ccnc1CN1CCc2onc(COCC3CC3)c2C1.O=C(O)C(F)(F)F,94.95%
3,Cc1oc(C(=O)O)cc1S(=O)(=O)Nc1c(F)cccc1-n1cccn1,-6.217%
4,CCN(CC)Cc1cc(C(=O)N2CC[C@@]3(O)CCCC[C@H]3C2)c(C)o1,-6.043%
5,COc1ccc(S(=O)(=O)NCCC(O)c2ccoc2)c(C)c1 (stereo not given),14.16%
6,C=C(C)CNC(=O)C1CCC(=O)N(C2CCCC2)C1 (stereo not given),15.65%
7,Cc1nc(C(=O)NC2CCN(CCOc3ccc(Br)cc3)CC2)cs1,6.734%
8,O=S(=O)(C1CC1)N1CCC2(COCc3cnc(N4CCOCC4)nc32)C1 (stereo not given),-0.8991%
9,Cc1nn(C)c(N(C)C)c1CNCc1cccc(Cn2cccn2)c1,3.492%
10,CC(C)CS(=O)(=O)CC(=O)N1CCCC1c1noc(C2CC2)n1 (stereo not given),-6.47%
11,Cc1ccc(F)c(NC(=O)CCC(=O)N(C)Cc2nc(C)c[nH]2)c1,-39.22%
12,CSCCC(=O)N1CCCN(c2ccccc2C)CC1,-1.705%
13,O=C(Nc1ccc(CC(=O)N2CCSCC2)cc1)NC1CC1,1.128%
14,CN(C)CCN(C)c1cc(N2CCN(c3ccccn3)CC2)ncn1,127.7%
15,Cc1cccc(-n2ncc(C(=O)N3CCn4c(C)nnc4C3)c2C)c1,-8.447%
16,Cc1nc(CNC(=O)NCC(F)(F)F)oc1C,5.267%
17,CCS(=O)(=O)NCC(=O)N(C1CC1)C1Cc2ccccc2C1,0.1274%
18,Cc1cc(C2CCCN2C(=O)CN2C(=O)OC(C)(C)C2=O)on1 (stereo not given),91.01%
19,O=C(CC1CCN(c2cccnn2)CC1)Nc1cccnc1,90.02%
20,Cc1ccc(C)c(S(=O)(=O)N2CCN(C)C3(CCC(=O)N(C)CC3)C2)c1 (stereo not given),-7.559%
21,CNS(=O)(=O)c1ccc(C(=O)NCCc2ccccn2)cc1,-0.4969%
22,Nc1nccc(C2CCN(CCO)C2)n1 (stereo not given),113.7%

row,Compound,Percent Effect
1,C=C(C)COc1cccc(CN(C)C(C)c2ccncn2)c1 (stereo not given),2.778%
2,O=C(NC1CCC1)C1CCC2(CN(C(=O)c3ccco3)C2)O1 (stereo not given),-15.31%
3,NC(=O)c1ccc(N2CCCCC2)c(NC(=O)c2cc(F)ccc2F)c1,-3.666%
4,O=C([C@H]1C[C@H]2OCC[C@H]2N(C(=O)c2ccncc2)C1)N1CCCCO1,15.67%
5,NC(=O)C1CCN(C(=O)Cc2cnc(-c3c(Cl)cccc3Cl)s2)CC1,112.4%
6,CC1CCN(CCCNS(=O)(=O)c2cccc(F)c2)CC1.Cl,5.28%
7,CN(C)C(=O)c1cn[nH]c1C1(C)CCN(c2ncccn2)CC1,98.94%
8,NC(=O)CC1CCCN(c2cncc(SCc3ccccc3)n2)C1 (stereo not given),107.6%
9,O=C(CCc1nc(Cl)n[nH]1)N1C[C@@H](CN2CCCCCC2)[C@@H](CO)C1,5.284%
10,CC(C)N1CCC(Cc2cnc(-c3cccc(C(=O)O)c3)cn2)C1 (stereo not given),-8.094%
11,Cc1ccsc1C(=O)N1CC(C(=O)NCC2CC2)C2(CCOCC2)C1 (stereo not given),12.17%
12,Cc1cc(NC(=O)N(Cc2ccc(C#N)cc2)C(C)C)no1,2.443%
13,COc1ccc(C#N)cc1CSCCN1CCOCC1,-1.196%
14,Cn1cc(CN2CCO[C@H]3CN(Cc4ccco4)C[C@H]32)cn1,-13.96%
15,CN(CC(=O)Nc1nncs1)CC1CCCN1c1cccnn1 (stereo not given),-0.3075%
16,CCC(NC(=O)c1ccco1)c1nc(C(F)(F)F)cs1 (stereo not given),-6.981%
17,CN(C)C(=O)N1CCCn2nc(CNC(=O)CCc3ccsc3)cc2C1,-5.491%
18,COCC1CN(c2ccc(Cl)cc2C#N)CCO1 (stereo not given),-47.15%
19,CCN(Cc1noc(CC(C)C)n1)C[C@]1(O)CCCN2CCCC[C@@H]21,2.054%
20,O=C(CSCC1CC1)N1CCCC(c2nccn2Cc2cccnc2)C1 (stereo not given),-14.92%
21,CN1CCCN(C(=O)c2nnn(-c3ccc(C(F)(F)F)cc3)n2)CC1,20.55%
22,O=C(CCC(=O)N1CCC(Oc2ncccc2Br)CC1)c1ccccc1,-8.42%

row,Compound,Percent Effect
1,COCCNC(=O)Nc1cccc(COCCOC(C)C)c1,-33.02%
2,COc1c(Cl)cc(C(=O)NCCNc2ncccn2)cc1Cl,11.68%
3,CCNc1nc(C)c(C(=O)N2CCN(c3ncccc3C)CC2)s1,-16.27%
4,CN(C(=O)Cn1nc(-c2ccc(F)cc2)oc1=O)C1CCS(=O)(=O)C1 (stereo not given),-25.19%
5,O=c1nc(SCc2cccnc2)c2c(n1CCO)CCC2,-0.5534%
6,CC(=O)N1CCC2(CCCN(Cc3ccc(Cl)c(C(F)(F)F)c3)C2)C1 (stereo not given),5.734%
7,Cc1noc([C@H]2C[C@@H]3CCN(C(=O)c4cccn4C)C[C@H]3O2)n1,59.05%
8,Cc1cc(=O)n(CCNS(=O)(=O)c2ccc(F)c(Cl)c2)cn1,79.22%
9,N#Cc1ccc(OCC(=O)N2CCCC(n3cccn3)C2)cc1 (stereo not given),-1.98%
10,Cc1cccc2c1nc1n2[C@@H](CNC(=O)c2ccccn2)COC1,-9.692%
11,COCCn1ccc(=O)c(OCC(=O)Nc2cccc(C(C)=O)c2)c1C,6.255%
12,COCCOc1ccc(-c2noc([C@@H]3CCCN3)n2)cn1,7.967%
13,Cc1cc(C[C@@H]2CCC[C@H]2NCc2ccc(C(F)(F)F)cc2)on1.O=C(O)CC(O)(CC(=O)O)C(=O)O,113.9%
14,Cc1ccc(C(=O)N(Cc2cccnc2)C[C@@H]2CCC(=O)N2)s1,6.518%
15,O=C(CCc1ccc(=O)[nH]n1)N1CCCC(COc2ccc(F)cc2)C1 (stereo not given),-3.616%
16,COc1ccc([C@@H]2C[C@H](NC(C)=O)C[C@H](Cc3ccccc3)O2)cn1,-17%
17,CN1CC(c2ccccc2)CC12CCN(C(=O)c1ccc(Cl)cn1)CC2 (stereo not given),-6.025%
18,CNC(=O)[C@H]1C[C@@H]2CN(S(=O)(=O)Cc3ccccc3)C[C@@H]2N1C.O=C(O)C(F)(F)F,-3.951%
19,CCN(Cc1nc(COC)no1)C(=O)CCn1c(C)cc2ccccc21,-20.66%
20,CCOc1ccc(NC2CCN(C(C)C)C2=O)cn1 (stereo not given),-21.57%
21,COc1ncccc1NC(=O)NCC(O)c1ccc(F)cc1F (stereo not given),0.8108%
22,O=C1CCCN1CCCN1CCCC1Cn1cccn1 (stereo not given),2.247%

row,Compound,Percent Effect
1,COCc1ncn2c1CN(S(=O)(=O)c1ccc(C)cc1)CC2,-7.243%
2,CC(c1cccnc1)N1CCN(CCO)CC1 (stereo not given),9.024%
3,C/C=C(\C)CN1C[C@H](NC(=O)c2cnc(O)cn2)C[C@H]1C(=O)NCC,-10.14%
4,Cc1cc(CN(CCCO)c2ccccc2)on1,-3.081%
5,COc1ccc(C(=O)N2CC[C@@H]3[C@H](CC2)N(C)CCS3(=O)=O)cc1.O=C(O)C(F)(F)F,3.653%
6,CS(=O)(=O)NC1CCN(CCc2ccccc2)CC1,-1.788%
7,Cc1c(NC(C)C(C)C)cccc1C(=O)NCc1nnc(C)n1C (stereo not given),0.4576%
8,CC(C)CCc1nc(CN2CCOC(Cn3cncn3)C2)cs1 (stereo not given),124.3%
9,CN(C)C1(CNc2ncc(Br)cn2)CCOCC1,25.75%
10,Cc1oc(-c2cccs2)nc1C(=O)N(C)C1(C#N)CCC1,6.807%
11,Cc1noc(CN(Cc2cccs2)C2CCS(=O)(=O)C2)n1 (stereo not given),99.33%
12,CCC(=O)N1CCC2(C=C(C(=O)N(C)C)c3ccccc32)CC1,99.74%
13,COc1cc(C(=O)N2CC3(CCNCC3)c3cc(Cl)ccc32)ccn1.O=C(O)C(F)(F)F.O=C(O)C(F)(F)F,123.4%
14,N#Cc1cnc2ccccc2c1N1CCC(C(=O)O)CC1,149.3%
15,O=C1OCCN1CCSc1nnnn1CC(F)(F)F,-1.95%
16,CS(=O)(=O)c1ccc(NCc2ccccc2)cn1,-7.161%
17,CC1CCCCN1c1nc2c(c(=O)[nH]1)CCN(Cc1cccnc1)C2 (stereo not given),-7.907%
18,CCOC1CCCN(C(=O)Nc2cnn(CC(F)F)c2)C1 (stereo not given),6.944%
19,CCOCC(O)CN1CCN(C(=O)c2cccnc2OC)CC1 (stereo not given),-8.967%
20,Cc1cnn(CCCOc2ccc3c(c2)OCO3)c1,-11.3%
21,CCc1cnccc1C(=O)NC1CCN(Cc2ccccc2F)CC1,94.68%
22,CCN(CC)CC1CN(Cc2c(C)noc2C)Cc2nccn2C1 (stereo not given),-2.257%
